tested on: PPARg homodimer (NR concentration 180 nM); assay: PBM binding z-score (relative to random genomic background probes); higher = stronger binding; sequences stand for … in GC…GCGATTGACAGCGTAGAATGAAGG
Method in brief: (§1)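 Probes were double-stranded and carried 34-nt variable regions with direct-repeat seeds, single-nucleotide variants, half-site ablations and random human genomic background sequences, printed on custom Agilent 4×180K protein-binding microarrays. Arrays were incubated 1 h with ligand-free nuclear receptor dimers in PBS pH 7.4, 2% milk, 0.02% Triton X-100, 1 mM DTT, 0.2 mg/mL BSA and 0.4 mg/ml salmon testes DNA. Antibodies against each partner (one per run) detected binding, and scanned fluorescence was regression-normalized. Binding z-scores use the random background probes as reference.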

Sequence	PBM binding z-score
CCGAGTAGGTTGCGAGGGGGCATTCAGTGCGAAT	0.668
TCGAGTTGGTTACGGGGGCATTCAGGGATGAAGA	1.79
CTACGTAGGTTAAGGGGGTCATTCAGTTTGAAAG	2.77
CTTTGTAGGTTAAGGGGGTCATTCAGTTTGAAAG	3.76
CTATGTAGGTTAAGGGGGTCATTAAGTTTGAAAG	3.7
TCGAGTAGGTTACGGTGGCATTCAGGGATGAAGA	0.177
CTATGTAGGTTAAGGGGCTCATTCAGTTTGAAAG	1.36
TCGAATAGGTTACGGGGGCATTCAGGGATGAAGA	2.1
CTATGTAGGTTAAGGGGATCATTCAGTTTGAAAG	1.89
CCGAGTAGGTTATGAGGGGGCATTCAGTGCGAAT	1.86
CAGAGTAGGTTACGAGGGGGCATTCAGTGCGAAT	1.94
CCGAGTAGGTTACGAGGCGGCATTCAGTGCGAAT	0.605
CTATGTAGGTTAAGTGGGTCATTCAGTTTGAAAG	1.59
TCGAGTAAGTTACGGGGGCATTCAGGGATGAAGA	0.93
TCGAGTAGGTTACGGGGGCATTAAGGGATGAAGA	1.98
CTATGTAGGTTAAGGGGGTCATCCAGTTTGAAAG	3.6
TCGAGTAGTTTACGGGGGCATTCAGGGATGAAGA	0.685

tested on: PXR:RXRa (NR concentration 270 nM, RXRa partner concentration 90 nM); assay: as above
Method in brief: as §1

Sequence	PBM binding z-score
CTATGTAGGGTAAGGGGGTCATTCAGTTTGAAAG	5.91
TCGAGAAGGTTACGGGGGCATTCAGGGATGAAGA	3.71
TCGAGTAGGTTACGGGGGTATTCAGGGATGAAGA	2.09
CCGAGTAGGTTACGAGGGGGCATTTAGTGCGAAT	4.52
TCGAGTAGGTTACAGGGGCATTCAGGGATGAAGA	1.17
CCGAGTAGGTTACGACGGGGCATTCAGTGCGAAT	1.68
CCGAGTAGGTTACGAGGGGGCATGCAGTGCGAAT	4.24
CTATGCAGGTTAAGGGGGTCATTCAGTTTGAAAG	5.97
TCGAGTAGGGTACGGGGGCATTCAGGGATGAAGA	3.3
CCGAGTAGGTTACGAGCGGGCATTCAGTGCGAAT	1.73
CCGAGTAGGTTACGAGGGGGCCTTCAGTGCGAAT	1.73
TCGAGTAGGTTAGGGGGGCATTCAGGGATGAAGA	3.99
CTATGTAGGTTAAGGGGTTCATTCAGTTTGAAAG	5.14
CTATGTAGGTTAAGGGGGTCAATCAGTTTGAAAG	5.16
CCGAGTAGGTTACGAGGGGGCATTCACTGCGAAT	4.44
TCGAGTAGGTTACGGGGGCATTCCGGGATGAAGA	3.08
CTATGTAGTTTAAGGGGGTCATTCAGTTTGAAAG	5.93
CCGAGTAGGTTACGAGGGGGCAATCAGTGCGAAT	4.26
CTAGGTAGGTTAAGGGGGTCATTCAGTTTGAAAG	5.85
CTATGTATGTTAAGGGGGTCATTCAGTTTGAAAG	5.85

Sequence	PBM binding z-score
CCGAGTAGATTACGAGGGGGCATTCAGTGCGAAT	2.73
CCGAGTAGGTTACGAGGGGGCACTCAGTGCGAAT	4.32
CCGAGTAGGTTGCGAGGGGGCATTCAGTGCGAAT	3.67
TCGAGTTGGTTACGGGGGCATTCAGGGATGAAGA	3.22
CTACGTAGGTTAAGGGGGTCATTCAGTTTGAAAG	5.94
CTTTGTAGGTTAAGGGGGTCATTCAGTTTGAAAG	5.9
CTATGTAGGTTAAGGGGGTCATTAAGTTTGAAAG	5.89
TCGAGTAGGTTACGGTGGCATTCAGGGATGAAGA	-0.0566
CTATGTAGGTTAAGGGGCTCATTCAGTTTGAAAG	0.403
TCGAATAGGTTACGGGGGCATTCAGGGATGAAGA	3.82
CTATGTAGGTTAAGGGGATCATTCAGTTTGAAAG	1.01
CCGAGTAGGTTATGAGGGGGCATTCAGTGCGAAT	4.85
CAGAGTAGGTTACGAGGGGGCATTCAGTGCGAAT	4.86
CCGAGTAGGTTACGAGGCGGCATTCAGTGCGAAT	-0.147
CTATGTAGGTTAAGTGGGTCATTCAGTTTGAAAG	2.36
TCGAGTAAGTTACGGGGGCATTCAGGGATGAAGA	2.63
TCGAGTAGGTTACGGGGGCATTAAGGGATGAAGA	2.76
CTATGTAGGTTAAGGGGGTCATCCAGTTTGAAAG	5.82
TCGAGTAGTTTACGGGGGCATTCAGGGATGAAGA	2.74

tested on: PXR homodimer (NR concentration 270 nM); assay: as above
Method in brief: as §1

Sequence	PBM binding z-score
CTATGTAGGGTAAGGGGGTCATTCAGTTTGAAAG	11.1
TCGAGAAGGTTACGGGGGCATTCAGGGATGAAGA	1.24
TCGAGTAGGTTACGGGGGTATTCAGGGATGAAGA	0.83
CCGAGTAGGTTACGAGGGGGCATTTAGTGCGAAT	2.55
TCGAGTAGGTTACAGGGGCATTCAGGGATGAAGA	0.587
CCGAGTAGGTTACGACGGGGCATTCAGTGCGAAT	0.127
CCGAGTAGGTTACGAGGGGGCATGCAGTGCGAAT	2.63
CTATGCAGGTTAAGGGGGTCATTCAGTTTGAAAG	12.4
TCGAGTAGGGTACGGGGGCATTCAGGGATGAAGA	1.96
CCGAGTAGGTTACGAGCGGGCATTCAGTGCGAAT	0.506
CCGAGTAGGTTACGAGGGGGCCTTCAGTGCGAAT	0.533
TCGAGTAGGTTAGGGGGGCATTCAGGGATGAAGA	3.93
CTATGTAGGTTAAGGGGTTCATTCAGTTTGAAAG	12.3
CTATGTAGGTTAAGGGGGTCAATCAGTTTGAAAG	7.48
CCGAGTAGGTTACGAGGGGGCATTCACTGCGAAT	0.728
TCGAGTAGGTTACGGGGGCATTCCGGGATGAAGA	1.1
CTATGTAGTTTAAGGGGGTCATTCAGTTTGAAAG	13.2
CCGAGTAGGTTACGAGGGGGCAATCAGTGCGAAT	2.9
CTAGGTAGGTTAAGGGGGTCATTCAGTTTGAAAG	11.1
CTATGTATGTTAAGGGGGTCATTCAGTTTGAAAG	9.76

Sequence	PBM binding z-score
CCGAGTAGATTACGAGGGGGCATTCAGTGCGAAT	3.64
CCGAGTAGGTTACGAGGGGGCACTCAGTGCGAAT	3.02
CCGAGTAGGTTGCGAGGGGGCATTCAGTGCGAAT	4.85
TCGAGTTGGTTACGGGGGCATTCAGGGATGAAGA	3.31
CTACGTAGGTTAAGGGGGTCATTCAGTTTGAAAG	11.4
CTTTGTAGGTTAAGGGGGTCATTCAGTTTGAAAG	12
CTATGTAGGTTAAGGGGGTCATTAAGTTTGAAAG	12.5
TCGAGTAGGTTACGGTGGCATTCAGGGATGAAGA	-0.975
CTATGTAGGTTAAGGGGCTCATTCAGTTTGAAAG	0.167
TCGAATAGGTTACGGGGGCATTCAGGGATGAAGA	1.8
CTATGTAGGTTAAGGGGATCATTCAGTTTGAAAG	0.432
CCGAGTAGGTTATGAGGGGGCATTCAGTGCGAAT	5.74
CAGAGTAGGTTACGAGGGGGCATTCAGTGCGAAT	6.24
CCGAGTAGGTTACGAGGCGGCATTCAGTGCGAAT	-0.255
CTATGTAGGTTAAGTGGGTCATTCAGTTTGAAAG	4.47
TCGAGTAAGTTACGGGGGCATTCAGGGATGAAGA	1.19
TCGAGTAGGTTACGGGGGCATTAAGGGATGAAGA	1.24
CTATGTAGGTTAAGGGGGTCATCCAGTTTGAAAG	9.26
TCGAGTAGTTTACGGGGGCATTCAGGGATGAAGA	1.47

— the supplement of paper PMC6555819
